The values below come from ChEMBL document CHEMBL3988442, “University of Dundee, Small-Polar-MMV Screening Library” (2021).

What all share (parameters): scale not given: direction of the effect not stated beside the values
Test [1] addresses Protein translocase subunit SecA (Escherichia coli (strain K12)) (UniProt P10408). The test can be described thus: Assay to Identify E. coli SecA ATPase Inhibitors. Format: functional. Conditions: 30 µM.
Test [2] deals with T1, Ubiquitin-activating enzyme e1, putative (Leishmania donovani (strain BPK282A1)) (UniProt E9BSI1).
T1 sequence (whole entry): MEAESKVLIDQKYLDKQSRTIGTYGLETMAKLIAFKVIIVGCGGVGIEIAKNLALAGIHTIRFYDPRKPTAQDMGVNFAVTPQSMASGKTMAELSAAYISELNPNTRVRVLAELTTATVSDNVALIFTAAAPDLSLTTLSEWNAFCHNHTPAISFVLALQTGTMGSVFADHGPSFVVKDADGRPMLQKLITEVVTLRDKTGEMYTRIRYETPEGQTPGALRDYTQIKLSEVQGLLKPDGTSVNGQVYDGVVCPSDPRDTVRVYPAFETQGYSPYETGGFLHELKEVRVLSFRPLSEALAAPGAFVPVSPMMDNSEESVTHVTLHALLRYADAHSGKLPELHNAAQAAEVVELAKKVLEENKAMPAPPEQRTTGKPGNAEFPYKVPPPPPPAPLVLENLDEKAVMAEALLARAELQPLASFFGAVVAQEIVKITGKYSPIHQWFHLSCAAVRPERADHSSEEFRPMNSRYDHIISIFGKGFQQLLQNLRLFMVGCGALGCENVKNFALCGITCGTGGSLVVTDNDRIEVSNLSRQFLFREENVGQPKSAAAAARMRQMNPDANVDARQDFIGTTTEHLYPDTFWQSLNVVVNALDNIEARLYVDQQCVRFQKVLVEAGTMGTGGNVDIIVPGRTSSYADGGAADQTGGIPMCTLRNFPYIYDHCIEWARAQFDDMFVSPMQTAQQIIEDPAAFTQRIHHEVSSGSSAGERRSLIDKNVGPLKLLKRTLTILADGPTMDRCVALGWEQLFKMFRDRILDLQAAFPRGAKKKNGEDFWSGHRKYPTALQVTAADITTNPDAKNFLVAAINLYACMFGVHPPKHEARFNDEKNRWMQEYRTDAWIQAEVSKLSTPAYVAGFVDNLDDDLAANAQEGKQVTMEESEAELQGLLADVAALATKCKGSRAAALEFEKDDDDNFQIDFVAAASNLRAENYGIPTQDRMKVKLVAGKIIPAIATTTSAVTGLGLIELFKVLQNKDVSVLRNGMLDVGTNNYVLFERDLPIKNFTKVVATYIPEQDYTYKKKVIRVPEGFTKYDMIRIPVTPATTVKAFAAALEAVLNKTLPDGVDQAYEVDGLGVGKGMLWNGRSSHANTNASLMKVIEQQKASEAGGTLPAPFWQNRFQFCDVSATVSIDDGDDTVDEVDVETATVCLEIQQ
Kind of test: Leishmania donovani Ubiquitin Activating Enzyme (LdE1). Format: functional. The note with it: 30 µM.

Test [3] deals with AMP-activated protein kinase, AMPK (Homo sapiens) (UniProt P54646+O43741+P54619+Q9UGJ0+Q9Y478+Q13131+Q9UGI9). The test can be described thus: AMP-dependent Kinase enzyme assay. An in vitro enzyme assay that detects ADP turnover that is directly proportional to AMPK activity. This uses naive AMPK that is activated during the assay with MK-8722. Format: functional. Conditions: 30 µM.

The target in test [4] is Sialic acid-binding Ig-like lectin 9 (Homo sapiens) (UniProt Q9Y336). The test can be described thus: Hs-Siglec9 ALPHAscreen SOP 20170721. The note with it: 10 µM. On the technique in general: Alpha assays give light when donor and acceptor beads are brought close together.
For another test, the system named is Trypanosoma cruzi. The test can be described thus: Trypanosoma cruzi phosphomannomutase and mannose-1-phosphate guanylyltransferase assay. Format: functional. The note with it: 10 µM.
Test [5] deals with T2, Arginase-2, mitochondrial (Homo sapiens) (UniProt P78540).
T2 sequence (whole entry): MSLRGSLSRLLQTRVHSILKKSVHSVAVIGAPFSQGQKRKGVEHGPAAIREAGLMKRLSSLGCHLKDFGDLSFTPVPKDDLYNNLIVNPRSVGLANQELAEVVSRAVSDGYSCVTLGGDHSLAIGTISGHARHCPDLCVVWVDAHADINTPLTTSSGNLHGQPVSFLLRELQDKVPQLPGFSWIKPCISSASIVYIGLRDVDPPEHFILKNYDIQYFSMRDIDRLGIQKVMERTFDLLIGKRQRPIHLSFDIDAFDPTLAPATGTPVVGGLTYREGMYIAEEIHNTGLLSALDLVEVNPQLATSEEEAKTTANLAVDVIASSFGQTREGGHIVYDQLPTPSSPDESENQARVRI
The test can be described thus: in vitro enzyme assay to detect the production of urea directly proportional to the activity of Arginase II. Note: in the data most compounds retested in dose-response had high values. The note with it: 33.3 µM. Format: functional.

The target in test [6] is T3, Proteasome subunit beta (Trypanosoma cruzi) (UniProt O96673).
T3 sequence (whole entry): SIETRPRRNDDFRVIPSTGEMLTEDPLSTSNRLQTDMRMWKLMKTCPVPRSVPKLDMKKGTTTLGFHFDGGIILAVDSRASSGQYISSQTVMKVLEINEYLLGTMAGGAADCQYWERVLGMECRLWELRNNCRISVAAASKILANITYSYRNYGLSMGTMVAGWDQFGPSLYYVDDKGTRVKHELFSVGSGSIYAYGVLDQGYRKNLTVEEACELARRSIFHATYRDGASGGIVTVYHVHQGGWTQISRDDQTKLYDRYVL
The test can be described thus: Trypanosoma cruzi proteasome chymotrypsin-like activity (TcProtChymo) assay. Note: in the data most compounds retested in dose-response had high values. Format: functional. The note with it: 9.37 µM.

The species named for the next test is Homo sapiens. The test can be described thus: To identify inhibition of the IFN signalling (Jak-Stat) pathway via expression of an eGFP reporter gene under the control of an IFN-stimulated response element (ISRE) containing MxA promoter. Format: functional. Conditions: 30 µM. (In a reporter assay the amount or activity of a reporter protein is the signal.)
Test [7] has as its target T4, Tyrosyl-tRNA synthetase, putative (Trypanosoma cruzi (strain CL Brener)) (UniProt Q4DSP6).
T4 sequence (whole entry): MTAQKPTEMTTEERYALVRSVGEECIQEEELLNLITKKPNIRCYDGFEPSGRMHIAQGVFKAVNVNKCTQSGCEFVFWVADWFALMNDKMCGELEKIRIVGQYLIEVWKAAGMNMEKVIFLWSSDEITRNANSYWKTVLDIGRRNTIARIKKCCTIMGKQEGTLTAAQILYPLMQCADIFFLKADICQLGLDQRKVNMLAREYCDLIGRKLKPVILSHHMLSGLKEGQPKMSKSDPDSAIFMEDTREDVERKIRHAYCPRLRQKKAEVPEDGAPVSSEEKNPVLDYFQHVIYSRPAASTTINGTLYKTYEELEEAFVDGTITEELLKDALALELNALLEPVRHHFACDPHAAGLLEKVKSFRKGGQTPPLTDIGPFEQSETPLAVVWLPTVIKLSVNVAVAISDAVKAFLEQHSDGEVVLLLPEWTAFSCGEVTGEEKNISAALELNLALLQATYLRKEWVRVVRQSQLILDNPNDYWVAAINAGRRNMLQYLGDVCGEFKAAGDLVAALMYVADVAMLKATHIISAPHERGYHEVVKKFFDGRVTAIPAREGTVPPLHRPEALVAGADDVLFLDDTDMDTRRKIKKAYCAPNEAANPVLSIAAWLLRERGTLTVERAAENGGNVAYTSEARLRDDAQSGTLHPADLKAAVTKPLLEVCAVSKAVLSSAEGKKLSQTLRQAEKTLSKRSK
The test can be described thus: Trypanosoma cruzi tyrosyl tRNA synthetase (TcYRS) _High Tyrosine SOP. Note: in the data most compounds retested in dose-response had high values. Format: functional. Conditions: 30 µM.

Test [8] has as its target T4, Tyrosyl-tRNA synthetase, putative (Trypanosoma cruzi (strain CL Brener)). The test can be described thus: Trypanosoma cruzi tyrosyl tRNA synthetase (TcYRS) SOP. Format: functional. Conditions: 30 µM.
Test [9] concerns the target Chromo domain-containing protein 1 (Saccharomyces cerevisiae (strain ATCC 204508 / S288c) (Baker's yeast)) (UniProt P32657). Kind of test: ScCHD-1 Enzyme Inhibition Assay. Note: in the data most compounds retested in dose-response had high values. Format: functional. The note with it: 30 µM.

For some of these results: Entries with a potency or affinity are not part of this list.

Protein translocase subunit SecA (Escherichia coli (strain K12)), sequence (P10408 whole entry): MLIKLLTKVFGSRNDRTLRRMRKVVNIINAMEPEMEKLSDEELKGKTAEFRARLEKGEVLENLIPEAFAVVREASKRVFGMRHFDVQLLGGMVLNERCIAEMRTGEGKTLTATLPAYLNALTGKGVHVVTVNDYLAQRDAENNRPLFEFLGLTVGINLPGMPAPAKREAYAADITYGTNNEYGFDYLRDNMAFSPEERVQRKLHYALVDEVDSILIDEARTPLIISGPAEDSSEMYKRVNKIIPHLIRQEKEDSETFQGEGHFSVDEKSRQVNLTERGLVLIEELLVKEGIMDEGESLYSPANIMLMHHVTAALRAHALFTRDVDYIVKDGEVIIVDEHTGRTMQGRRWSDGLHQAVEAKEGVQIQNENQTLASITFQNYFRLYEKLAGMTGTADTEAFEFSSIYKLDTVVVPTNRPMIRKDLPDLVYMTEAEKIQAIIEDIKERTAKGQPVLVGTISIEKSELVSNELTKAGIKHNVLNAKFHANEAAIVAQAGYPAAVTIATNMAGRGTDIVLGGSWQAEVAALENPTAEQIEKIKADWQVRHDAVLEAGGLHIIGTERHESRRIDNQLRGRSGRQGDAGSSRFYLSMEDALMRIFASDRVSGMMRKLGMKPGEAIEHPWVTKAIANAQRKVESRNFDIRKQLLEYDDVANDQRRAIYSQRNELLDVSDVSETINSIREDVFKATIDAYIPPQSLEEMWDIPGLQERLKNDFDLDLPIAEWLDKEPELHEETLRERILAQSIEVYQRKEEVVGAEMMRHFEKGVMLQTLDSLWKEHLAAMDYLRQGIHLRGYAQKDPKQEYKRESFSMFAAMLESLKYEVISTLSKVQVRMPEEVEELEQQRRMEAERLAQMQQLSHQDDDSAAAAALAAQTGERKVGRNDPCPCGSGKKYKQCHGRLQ
Sialic acid-binding Ig-like lectin 9 (Homo sapiens), sequence (Q9Y336 whole entry): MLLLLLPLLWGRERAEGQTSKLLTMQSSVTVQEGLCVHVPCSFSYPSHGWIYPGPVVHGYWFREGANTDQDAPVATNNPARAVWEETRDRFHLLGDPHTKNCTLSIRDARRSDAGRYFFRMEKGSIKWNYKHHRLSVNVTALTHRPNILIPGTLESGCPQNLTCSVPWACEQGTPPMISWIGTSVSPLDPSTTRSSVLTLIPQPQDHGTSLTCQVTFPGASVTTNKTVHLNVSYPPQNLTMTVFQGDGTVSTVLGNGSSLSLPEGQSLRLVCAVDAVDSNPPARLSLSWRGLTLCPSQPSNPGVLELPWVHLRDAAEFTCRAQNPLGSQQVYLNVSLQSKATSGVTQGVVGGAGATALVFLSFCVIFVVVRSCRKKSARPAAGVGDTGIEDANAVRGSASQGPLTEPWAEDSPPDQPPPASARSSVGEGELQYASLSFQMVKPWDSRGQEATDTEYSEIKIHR
Chromo domain-containing protein 1 (Saccharomyces cerevisiae (strain ATCC 204508 / S288c) (Baker's yeast)), sequence (P32657 whole entry, the tested form may be a part): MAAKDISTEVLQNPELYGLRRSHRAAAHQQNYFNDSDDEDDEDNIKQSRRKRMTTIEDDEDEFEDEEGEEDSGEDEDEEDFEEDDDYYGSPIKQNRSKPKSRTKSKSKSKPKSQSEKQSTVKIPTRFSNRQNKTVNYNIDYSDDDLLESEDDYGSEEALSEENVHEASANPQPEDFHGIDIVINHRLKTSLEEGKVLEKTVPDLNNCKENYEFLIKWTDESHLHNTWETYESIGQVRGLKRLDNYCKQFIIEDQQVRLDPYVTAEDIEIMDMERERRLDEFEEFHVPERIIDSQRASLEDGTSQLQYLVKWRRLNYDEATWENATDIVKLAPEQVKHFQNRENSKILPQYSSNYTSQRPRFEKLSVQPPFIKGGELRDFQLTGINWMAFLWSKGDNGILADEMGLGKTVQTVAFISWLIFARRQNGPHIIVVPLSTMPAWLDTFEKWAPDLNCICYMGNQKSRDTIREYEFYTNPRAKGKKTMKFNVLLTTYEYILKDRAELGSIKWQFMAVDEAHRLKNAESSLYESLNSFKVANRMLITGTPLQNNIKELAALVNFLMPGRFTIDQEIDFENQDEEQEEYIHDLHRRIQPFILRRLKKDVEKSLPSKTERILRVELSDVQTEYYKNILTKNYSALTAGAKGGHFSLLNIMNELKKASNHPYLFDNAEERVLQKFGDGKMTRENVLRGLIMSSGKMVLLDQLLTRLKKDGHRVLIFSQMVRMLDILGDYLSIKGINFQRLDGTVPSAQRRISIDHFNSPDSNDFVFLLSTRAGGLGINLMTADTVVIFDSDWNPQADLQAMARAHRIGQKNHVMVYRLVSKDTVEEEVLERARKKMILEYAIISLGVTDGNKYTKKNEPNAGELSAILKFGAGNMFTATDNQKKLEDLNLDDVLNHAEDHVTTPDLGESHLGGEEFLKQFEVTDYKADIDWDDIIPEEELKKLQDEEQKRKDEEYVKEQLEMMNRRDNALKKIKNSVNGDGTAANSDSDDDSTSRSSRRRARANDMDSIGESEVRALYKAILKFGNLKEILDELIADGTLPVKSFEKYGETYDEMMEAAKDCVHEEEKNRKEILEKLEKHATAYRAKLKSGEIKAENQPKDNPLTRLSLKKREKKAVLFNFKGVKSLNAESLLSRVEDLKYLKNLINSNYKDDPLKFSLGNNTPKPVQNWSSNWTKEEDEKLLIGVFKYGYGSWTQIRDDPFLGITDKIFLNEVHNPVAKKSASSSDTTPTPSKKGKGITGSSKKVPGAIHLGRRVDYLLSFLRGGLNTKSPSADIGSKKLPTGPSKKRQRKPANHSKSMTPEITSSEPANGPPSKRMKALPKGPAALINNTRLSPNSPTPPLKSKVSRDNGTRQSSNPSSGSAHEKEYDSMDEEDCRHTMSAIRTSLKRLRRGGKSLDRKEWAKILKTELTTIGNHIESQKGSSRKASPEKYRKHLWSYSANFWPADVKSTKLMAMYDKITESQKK

Regarding `CC(C)c1nccn1C1CCCN(C(=O)c2cnn(C)c2C2CC2)C1` (stereo unspecified), the Percent Effect is -1.82% in test [1]; 13.2% in test [2]; -2.81% in test [3]; -2.13% in [4]; 2.71% with Trypanosoma cruzi; -5.75% in test [5]. Moreover, the Percent Effect is 6.34% in test [6]; -7.13% in the test filed under Homo sapiens; 13.3% in test [7]; 25.9% in test [8]; -8.69% in [9].
In the case of `CN(Cc1nccs1)c1nc(-c2ccccn2)nc2c1CCNCC2`, the Percent Effect in [1] was -3.65%; in test [2] it was -1.39%; in [3] it was -0.513%; in [4], -2.23%; with Trypanosoma cruzi, 4.57%; in test [5], -2.21%. Also, the Percent Effect is 8.95% in [6]; 11.4% in the test filed under Homo sapiens; 10.5% in test [7]; 12.8% in test [8]; -1.22% in test [9].
Regarding `CSCc1cccc(S(=O)(=O)NCCCO)c1`, the Percent Effect in test [1] is -4.83%; in test [2] it was 5.2%; in test [3], 5.07%; in test [4] it was 1.97%; in the test with Trypanosoma cruzi, -0.0983%; in [5] it was -20.7%. Moreover, the Percent Effect in test [6] was 3.33%; in the test filed under Homo sapiens it was -20.6%; in test [7], 5.38%; in [8] it was 11.1%; in [9], -2.83%.
`CCc1noc(C(C)N2CCC(C(=O)Nc3cnn(CC)c3)CC2)n1` (stereo unspecified): the Percent Effect in test [1] is -1.91%; in [2], 1.27%; in test [3], 3.92%; in test [4], -3.56%; with Trypanosoma cruzi, 1.54%; in test [5], 2.37%. Moreover, the Percent Effect in test [6] was 7.72%; in the test listed under Homo sapiens, 8.57%; in test [7] it was -4.17%; in test [8], -10.1%; in test [9], -28.9%.
On to `O=C(CCc1cccs1)N1CCC(N2CCNC2=O)CC1`, for which the Percent Effect in test [1] is -2.57%; in test [2], 23.4%; in [3], -4.07%; in test [4], -12.7%; in the test on Trypanosoma cruzi it was 3.23%; in test [5], -1.05%. Besides, the Percent Effect in test [6] is 18.5%; in the test filed under Homo sapiens, -5.88%; in [7], 7.62%; in test [8], 25.9%; in [9], -19.5%.
Consider `Cc1cnn(CC2CCCCN2CC(=O)NCc2ccccn2)c1` (stereo unspecified), for which the Percent Effect in test [1] is -2.64%; in [2] it was -2.63%; in test [3], 6.62%; in test [4] it was 0.337%; with Trypanosoma cruzi, 7.11%; in test [5] it was -1.18%. Also, the Percent Effect is 17.4% in [6]; -2.67% in the test filed under Homo sapiens; 5.32% in test [7]; 5.2% in test [8]; -0.694% in test [9].
Turning to `Cc1ccccc1CN1CCC(NCC2CNc3ccnn3C2)CC1` (stereo unspecified), the Percent Effect in [1] is -0.777%; in test [2], 0%; in test [3], -17.1%; in [4] it was -4.24%; with Trypanosoma cruzi, 1.27%; in test [5] it was 1.24%. Also, the Percent Effect in test [6] is 11.4%; in the test filed under Homo sapiens, -3.35%; in test [7], 6.45%; in test [8], 13.6%; in test [9], -5.59%.
Take `CN(c1ccncn1)C1CC2(CCN(C(=O)CCc3cccs3)C2)C1` (stereo unspecified): the Percent Effect in [1] was -3.27%; in test [2], 1.35%; in test [3], 6.25%; in [4], 8.01%; in the test on Trypanosoma cruzi, 5.34%; in [5] it was -1.16%. Moreover, the Percent Effect in test [6] is 1.87%; in the test filed under Homo sapiens, 39.7%; in test [7], 5.38%; in test [8], 6.49%; in [9], -4.42%.
Take `CC(C)N(C)Cc1nnc2n1CCCN(C(=O)c1ccco1)C2`: the Percent Effect in test [1] was -1.99%; in test [2] it was 10.4%; in [3], 3.35%; in test [4], 2.67%; with Trypanosoma cruzi, 1.08%; in test [5], 13.6%. For the same compound, the Percent Effect in test [6] was 14.3%; in the test listed under Homo sapiens it was 24.5%; in [7], 7.41%; in [8], 14.1%; in [9], -7.03%.
On to `CSC(C)(C)CNC(=O)NC1CCSCC1`, for which the Percent Effect in test [1] was -4.83%; in [2] it was 13.3%; in test [3], -5.19%; in test [4] it was 18.2%; with Trypanosoma cruzi it was 8.47%; in [5], 5.73%. Besides, the Percent Effect in test [6] was 6.63%; in the test listed under Homo sapiens it was 4.48%; in test [7], 0.546%; in [8] it was 11.1%; in test [9], -6.59%.
For `CCn1cc2c(n1)CN(Cc1ccncc1)CC2COCC1CC1` (stereo unspecified), the Percent Effect in test [1] was -3.54%; in [2], 10.7%; in test [3], 12.3%; in [4] it was 6.03%; in the test with Trypanosoma cruzi, -1.97%; in test [5] it was -0.699%. The Percent Effect is 10.7% in [6]; 4.31% in the test filed under Homo sapiens; 6.38% in [7]; 11.5% in test [8]; -6.9% in test [9].
